PubChem BioAssay (NCATS)
Inconclusive results are not listed. Entries that show only a call come without a potency. Values without a mark were called inactive. The source made the active and inactive calls. Unless noted, the call rests on the fitted dose curve; in most records, active means well fitted curve in the direction sought with a large enough effect; inconclusive means small, poorly fitted or top-dose-only effect, or another doubt; inactive means no such curve, though single readings can be large; an effect the other way counts as inactive or inconclusive.

Assays:
[1] = Primary qHTS for small molecule stabilizers of the endoplasmic reticulum resident proteome: Secreted ER Calcium Modulated Protein (SERCaMP) assay (AID 1508630)
In short: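 The SH-SY5Y reporter protocol was run at 3 concentrations up to 38.3 uM (primary) or 11 concentrations (follow-up): 16 h compound, 100 nM thapsigargin for 4 h, then extracellular luciferase luminescence.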

[2] = A High-Content qHTS Against Drug Library for the Identification of Small Molecules that Inhibit DYT1 Early Onset Primary Dystonia-Associated Cell Pathology (AID 1645839; calls by dose curve; further: potency means the concentration at half of the fitted maximal effect)
In short: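 Induced EGFP-delE TorsinA cells are imaged after 48 h of compound treatment. Punctate fusion-protein distribution gives the %pathology value, while nuclei counts flag toxicity. Wild-type EGFP-hTOR1A cells define the normal pattern.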

[3] = Counterscreen qHTS for small molecule stabilizers of the endoplasmic reticulum resident proteome: GLuc-NoTag assay (AID 1508627); further: series mostly up to about 76 µM
In short: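 Secreted GLuc lacking the SERCaMP modification is measured in SH-SY5Y cells exposed to compound for 19 h and then to thapsigargin (100 nM, 4 h) to deplete ER calcium; hits retested at 11 concentrations, up to 76.6 uM.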

[4] = biological target: Cytochrome P450 2D6 (Homo sapiens) (UniProt P10635); assay: Cytochrome P450 family 2 subfamily D member 6 (CYP2D6) small molecule antagonists: luciferase biochemical (cell-free) qHTS assay (AID 1645840; active means well fitted curve in the direction sought with a large enough effect in the repeat runs; an effect the other way counts as inactive or inconclusive; further: nearly all actives have a fitted effect of over 55% in size; further: potency means the concentration at half of the fitted maximal effect)
Cytochrome P450 2D6 (Homo sapiens), sequence (P10635 whole entry, looked up): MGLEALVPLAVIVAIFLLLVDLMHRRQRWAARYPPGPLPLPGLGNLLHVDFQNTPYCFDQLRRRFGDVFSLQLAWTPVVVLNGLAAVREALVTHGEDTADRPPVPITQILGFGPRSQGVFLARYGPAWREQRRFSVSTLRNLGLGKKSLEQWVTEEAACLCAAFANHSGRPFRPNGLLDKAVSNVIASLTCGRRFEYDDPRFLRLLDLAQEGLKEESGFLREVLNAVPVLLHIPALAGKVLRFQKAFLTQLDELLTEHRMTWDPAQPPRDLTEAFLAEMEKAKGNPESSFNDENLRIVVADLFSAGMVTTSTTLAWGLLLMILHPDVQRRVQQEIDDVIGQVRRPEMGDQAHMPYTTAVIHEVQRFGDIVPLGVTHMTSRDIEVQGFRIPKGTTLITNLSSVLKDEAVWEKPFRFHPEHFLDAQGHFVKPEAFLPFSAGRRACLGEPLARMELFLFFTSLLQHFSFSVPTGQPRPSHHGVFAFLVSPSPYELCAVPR
In short: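 P450-Glo CYP2D6 system: proluciferin substrate converted by enzyme to luciferin, read by luminescence proportional to activity. Enzyme-substrate mix with compound 10 min at room temperature, then NADPH regeneration 1 h before detection reagent.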

[5] = biological target: Cytochrome P450 2C9 (Homo sapiens) (UniProt P11712); assay: Cytochrome P450 family 2 subfamily C member 9 (CYP2C9) small molecule antagonists: luciferase biochemical (cell-free) qHTS assay (AID 1645842; active means well fitted curve in the direction sought with a large enough effect in the repeat runs; an effect the other way counts as inactive or inconclusive; further: nearly all actives have a fitted effect of over 55% in size; further: potency means the concentration at half of the fitted maximal effect)
Cytochrome P450 2C9 (Homo sapiens), sequence (P11712 whole entry, looked up): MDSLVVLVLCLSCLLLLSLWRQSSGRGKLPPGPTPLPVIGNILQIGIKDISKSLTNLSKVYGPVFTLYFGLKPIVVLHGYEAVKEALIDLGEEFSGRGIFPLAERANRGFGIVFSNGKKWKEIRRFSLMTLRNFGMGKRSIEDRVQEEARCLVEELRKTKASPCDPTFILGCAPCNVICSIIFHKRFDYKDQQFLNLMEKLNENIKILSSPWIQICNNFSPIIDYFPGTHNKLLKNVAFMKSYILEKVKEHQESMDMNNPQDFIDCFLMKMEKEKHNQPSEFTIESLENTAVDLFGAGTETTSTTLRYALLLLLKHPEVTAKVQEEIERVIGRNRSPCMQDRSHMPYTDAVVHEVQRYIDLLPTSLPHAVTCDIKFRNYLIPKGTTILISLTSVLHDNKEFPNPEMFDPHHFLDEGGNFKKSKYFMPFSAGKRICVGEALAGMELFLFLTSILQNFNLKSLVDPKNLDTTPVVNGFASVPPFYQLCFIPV
In short: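 P450-Glo CYP2C9 system: proluciferin substrate with enzyme in mix containing 0.4% BSA, 10 min at room temperature, then NADPH regeneration solution added and incubated 1 h at 37C. Detection reagent stopped reaction; luminescence read after 20 min as RLU.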

[6] = Confirmatory qHTS for small molecule stabilizers of the endoplasmic reticulum resident proteome: Secreted ER Calcium Modulated Protein (SERCaMP) assay (AID 1508628); further: nearly all actives have a fitted effect of over 40% in size; further: potency means the concentration at half of the fitted maximal effect
In short: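 GLuc-SERCaMP-expressing SH-SY5Y cells, pretreated 16 h with compound, are challenged with thapsigargin to empty ER calcium stores; after 4 h, coelenterazine is added directly to the medium and luminescence is imaged.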

[7] = Cell Viability qHTS for small molecule stabilizers of the endoplasmic reticulum resident proteome (AID 1508629); settings: cell viability counter-screen, 100 nM thapsigargin for final 4 h;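 further: compound exposure about 46 h in total before the viability read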; further: potency means the concentration at half of the fitted maximal effect
From the text: Assay Provider: Brandon K. Harvey Ph.D.
National Institute on Drug Abuse, National Institutes of Health, Baltimore, MD
Endoplasmic reticulum (ER) dysregulation is associated with human pathologies including neurodegenerative, cardiovascular, muscular, and diabetic conditions. Maintenance of ER calcium is critical for functions of the ER and its depletion can lead to loss of ER resident proteins, in a process termed exodosis. Therapeutic compounds capable of attenuating the redistribution of ER proteins under pathological conditions may slow or stop disease progression. To identify such compounds, we performed a quantitative high-throughput screen (qHTS) using the SERCaMP assay, which monitors secretion of ER resident proteins triggered by calcium depletion.
SERCaMP was initially developed as a reporter of ER calcium homeostasis using a Gaussia luciferase with a modified signal peptide and carboxy-terminus (GLuc-SERCaMP), modifications that confer secretion of the reporter in response to ER calcium depletion (Henderson et al., 2014). The assay was used to screen 9,501 compounds, including a collection of drugs approved by the FDA (US), EMA (EU), NHI (Japan), and HC (Canada) regulatory agencies (Huang et al., 2011). Since the SERCaMP reporter reflects the exodosis phenomenon (Trychta et al., 2018a), compounds identified in the screen have the potential to prevent exodosis by different mechanisms such as stabilizing ER calcium or augmenting ERS retrieval.
1. Henderson, M.J., Wires, E.S., Trychta, K.A., Richie, C.T., and Harvey, B.K. (2014). SERCaMP: a carboxy-terminal protein modification that enables monitoring of ER calcium homeostasis. Mol Biol Cell 25, 2828-2839.
2. Huang, R., Southall, N., Wang, Y., Yasgar, A., Shinn, P., Jadhav, A., Nguyen, D.T., and Austin, C.P. (2011). The NCGC pharmaceutical collection: a comprehensive resource of clinically approved drugs enabling repurposing and chemical genomics. Sci Transl Med 3, 80ps16.
3. Trychta, K.A., Back, S., Henderson, M.J., and Harvey, B.K. (2018a). KDEL Receptors Are Differentially Regulated to Maintain the ER Proteome under Calcium Deficiency. Cell Rep 25, 1829-1840 e1826.
SEQUENCE No. (1, 2, 3, etc.); […] (e.g., Cells, Incubation, Reagent, etc.); VALUE and DESCRIPTION.
1; Reagent; 5 uL; 1000 SH-SY5Y cells per wells
3; Compound; 23 nL; Control inhibitor / compound library
5; Reagent; 100 nM; Thapsigargin
7; Reagent; 5 uL; CellTiter-Glo (Promega)
8; Time; 10 min; room temperature
9; Detection; Luminescence; ViewLux imaging system
NOTES (numbers refer to sequence above)
1; SH-SY5Y human neuroblastoma cells stably expressing GLuc-SERCaMP (SH-SY5Y-GLuc-ASARTDL) cells were seeded in 1,536 well white tissue culture treated plates (Corning, Cat# 7464) in DMEM-high glucose-sodium pyruvate (ThermoFisher Scientific, Cat #10569) supplemented with 10% bovine growth serum (Hyclone), 10 U/ml penicillin (Gibco), 10 ug/ml streptomycin (Gibco), and 20 mM HEPES.
2; Assay plates were incubated for 5 hr at 37C in a humidified incubator containing 5% CO2.
3; qHTS libraries (23 nl, final concentrations of 1.53 uM, 7.67 uM, 38.3 uM) or controls (neutral control: DMSO, positive control: dantrolene) were added using a Kalypsis pin-tool Robotic System equipped with 1536 pinheads.
4; Cells were then incubated for 42 hours at 37C, 5% CO2.
5; Thapsigargin was added at 100 nM to deplete ER calcium stores.
6; Cells were incubated for 4 hr (37C, 5% CO2).
7; Cell viability was measured using the CellTiter-Glo Luminescent Cell Viability Assay (Promega). Briefly, an equal volume of reagent was added to each well. Plates were rotated for 2 min.
8; Assay plates were incubated for 10 min at room temperature.
9; Luminescence was measured using a ViewLux CCD imaging system (Perkin Elmer) equipped with clear filters.

[8] = biological target: Papain (Carica papaya) (UniProt P00784); assay: Primary qHTS assay for inhibitors of the protease papain (AID 1645873);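 further: papain turnover of Z-FR-AMC read as the AMC fluorescence gain over 10 min; series mostly up to about 50 µM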
Papain (Carica papaya), sequence (P00784 whole entry, looked up): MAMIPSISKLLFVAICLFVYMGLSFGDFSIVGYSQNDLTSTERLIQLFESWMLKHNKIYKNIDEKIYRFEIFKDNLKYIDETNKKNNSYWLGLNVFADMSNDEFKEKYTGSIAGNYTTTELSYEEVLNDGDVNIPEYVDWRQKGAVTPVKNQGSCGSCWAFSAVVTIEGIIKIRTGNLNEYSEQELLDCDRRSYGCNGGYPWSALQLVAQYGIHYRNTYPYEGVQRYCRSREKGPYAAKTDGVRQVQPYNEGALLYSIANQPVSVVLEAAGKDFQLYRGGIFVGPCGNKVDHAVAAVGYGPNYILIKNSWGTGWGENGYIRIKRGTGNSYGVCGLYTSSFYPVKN

[9] = biological target: Cytochrome P450 3A4 (Homo sapiens) (UniProt P08684); assay: Cytochrome P450 family 3 subfamily A member 4 (CYP3A4) small molecule antagonists: luciferase qHTS assay (AID 1645841; active means well fitted curve in the direction sought with a large enough effect in the repeat runs; an effect the other way counts as inactive or inconclusive; further: nearly all actives have a fitted effect of over 45% in size)
Cytochrome P450 3A4 (Homo sapiens), sequence (P08684 whole entry, looked up): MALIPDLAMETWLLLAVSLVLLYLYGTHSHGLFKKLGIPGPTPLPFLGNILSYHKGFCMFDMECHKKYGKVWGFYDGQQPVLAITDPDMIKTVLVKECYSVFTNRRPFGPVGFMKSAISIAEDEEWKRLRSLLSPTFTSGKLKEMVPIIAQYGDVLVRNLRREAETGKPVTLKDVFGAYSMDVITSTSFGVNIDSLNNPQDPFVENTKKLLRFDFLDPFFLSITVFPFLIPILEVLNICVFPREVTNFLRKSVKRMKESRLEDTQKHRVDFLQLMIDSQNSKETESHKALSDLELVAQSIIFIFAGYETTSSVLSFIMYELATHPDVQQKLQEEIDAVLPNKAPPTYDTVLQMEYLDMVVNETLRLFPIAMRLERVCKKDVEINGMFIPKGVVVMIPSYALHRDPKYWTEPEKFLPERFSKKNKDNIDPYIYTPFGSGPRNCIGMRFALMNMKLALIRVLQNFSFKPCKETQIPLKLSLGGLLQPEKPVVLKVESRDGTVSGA
Method: National Center for Advancing Translational Sciences [NCATS]
Cytochrome P450 (CYP) enzymes are membrane-bound hemeproteins that play a key role in metabolism of drugs and xenobiotics. Assaying the effect of chemicals on CYP isozymes is useful to minimize the adverse drug reactions and toxicities in drug development process. Chemical compounds were tested for their effect on CYP enzyme activities by using P450-Glo (TM) screening systems (Promega Corporation, Madison, WI). These systems provide a luminescent method containing proluciferin substrates and are converted to luciferin products by CYP isozymes. The luciferin products formed are detected with a luciferin detection reagent, and the amount of light produced is proportional to CYP activity. P450-Glo (TM) CYP3A4 screening system (Catalog. No. V9910) was used to detect the compounds that interfere in CYP3A4 activity. The positive control compound used for CYP3A4 assay is ketoconazole (Sigma-Aldrich, St. Louis, MO).
Two ul of enzyme-substrate mix was dispensed into medium binding white/solid 1536-well plates (Greiner Bio-One North America Inc., Monroe, NC) using a Flying Reagent Dispenser (FRD, Aurora Discovery, San Diego, CA). Test compounds dissolved in DMSO and positive control (ketoconazole) were transferred to the assay plates at 23 nl using a Pintool station (Wako, San Diego, CA). The assay plates were incubated at room temperature for 10 min. Then 2 ul of NADPH regeneration solution was added to each well of the assay plates using an FRD and incubated at room temperature for 1 h. The reaction was stopped by adding 4 ul of detection reagent using an FRD and after 20 min incubation at room temperature, the luminescence signal was measured using a ViewLux plate reader (Perkin Elmer, Shelton, CT). Data were expressed as relative luminescence units.

COc1cc(-c2ccc(=O)[nH]n2)ccc1OC(F)F
Potency [1]: inactive
Potency [2]: inactive

CN(C)CCCOc1nn(Cc2ccccc2)c2ccccc12
Potency [1]: inactive

CC(C)(Oc1ccc(Cl)cc1)C(=O)O
Potency [1]: inactive
Potency [2]: inactive

CN1CCN(C(c2ccccc2)c2ccccc2)CC1
outcome [3]: inactive
Potency [2]: inactive
Potency [4]: 4.9 µM (active)
Potency [5]: inactive

C[C@@H]1CN(CCCn2c3ccccc3c3ccccc32)C[C@H](C)N1
Potency [6]: inactive
Potency [7]: 31.6 µM (active)
Potency [5]: inactive

CN1C2CCC1CC(OC(=O)c1c[nH]c3ccccc13)C2 (centres undefined)
outcome [3]: inactive
Potency [8]: inactive

O=C(Nc1ccc(Oc2ccc(Cl)cc2)c(Cl)c1)c1cc(I)cc(I)c1O
outcome [3]: inactive
Potency [4]: 19.5 µM (active)
Potency [5]: inactive

CNCCC(Oc1ccccc1C)c1ccccc1 (centres undefined)
Potency [1]: inactive

CC(=O)OCC(=O)[C@@]12OC(C)(C)O[C@@H]1C[C@H]1[C@@H]3C[C@H](F)C4=CC(=O)C=C[C@]4(C)[C@@]3(F)[C@@H](O)C[C@@]12C
Potency [1]: inactive
Potency [2]: inactive

CC(C)(C)CC(C)(C)c1ccc(OCCOCC[N+](C)(C)Cc2ccccc2)cc1
Potency [1]: inactive

CC(C)N=C(N)/N=C(\N)Nc1ccc(Cl)cc1
outcome [3]: inactive
Potency [4]: 3.09 µM (active)
Potency [5]: inactive

CN1CCCC(CC2c3ccccc3Sc3ccccc32)C1 (centres undefined)
Potency [6]: 22.4 µM (active)
max response [7]: -16.7%
Potency [4]: 0.0692 µM (active)
Potency [5]: inactive

Oc1ccc(O)cc1
outcome [3]: inactive
max response [7]: -23.4%
Potency [5]: inactive
Potency [8]: inactive

c1ccc(-c2ccc(C(c3ccccc3)n3ccnc3)cc2)cc1 (centres undefined)
Potency [6]: inactive
Potency [4]: 0.246 µM (active)
Potency [5]: 0.0245 µM (active)

CN(C)C(=S)SC(=S)N(C)C
outcome [3]: inactive
Potency [6]: inactive
Potency [2]: inactive
Potency [4]: inactive

Clc1ccc2c(c1)CCc1cccnc1C2=C1CCNCC1
Potency [1]: inactive

C#C[C@]1(O)CC[C@H]2[C@@H]3CCC4=CC(=O)CC[C@@H]4[C@H]3CC[C@@]21C
Potency [1]: inactive

COc1cc2c(cc1OC)C(=O)C(CC1CCN(Cc3ccccc3)CC1)C2 (centres undefined)
Potency [1]: inactive
Potency [2]: 12.6 µM (active)

CN1CCC[C@@H]1c1cccnc1
Potency [1]: inactive
Potency [2]: inactive
Potency [4]: inactive
outcome [9]: inactive

COc1c(C)c2c(c(O)c1C/C=C(\C)CCC(=O)O)C(=O)OC2
Potency [1]: inactive
Potency [2]: inactive
Potency [4]: inactive
Potency [5]: inactive

C[C@]12CC[C@H]3[C@@H](CCC4=CC(=O)CC[C@@]43C)[C@@H]1CC[C@@H]2C(=O)CO
Potency [1]: inactive
Potency [2]: inactive
Potency [4]: inactive
Potency [5]: inactive

Nc1ccc(C(=O)O)cc1
Potency [1]: inactive
Potency [2]: inactive
Potency [4]: inactive
Potency [5]: inactive
